From PubChem BioAssay (NCATS)
Results filed as inconclusive are left out. Entries that show only a call come without a potency. Calls of active or inactive are those of the source. Calls follow the shape of the dose curve; as a rule, active = well fitted curve in the direction sought with a large enough effect; inconclusive = small, poorly fitted or top-dose-only effect, or another doubt; inactive = no such curve, though single readings can be large; an effect the other way counts as inactive or inconclusive.

How the values were obtained:
[1] = NCATS anti-infectives library activity on HEK293 viability as a counter-qHTS vs the C. elegans viability qHTS (AID 1745854)
Outline: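 CellTiter-Glo luminescence, read on a CCD imager, scored viability of HEK293 cells after 24 hr compound exposure at 37C. Library tested in several concentrations, 1:5 steps, up to 41.7 uM; digitonin served as control.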

[2] = target: Rap guanine nucleotide exchange factor 4 (Homo sapiens) (UniProt Q8WZA2); test: Confirmatory qHTS for agonist of cAMP-regulated guanine nucleotide exchange factor 4 (EPAC2) (AID 1645884);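 also: nucleotide exchange releases bodipy-GDP from Rap1 and this lowers its fluorescence; nearly all actives have a fitted effect of over 65% in size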
Rap guanine nucleotide exchange factor 4 (Homo sapiens), sequence (Q8WZA2 whole entry, looked up): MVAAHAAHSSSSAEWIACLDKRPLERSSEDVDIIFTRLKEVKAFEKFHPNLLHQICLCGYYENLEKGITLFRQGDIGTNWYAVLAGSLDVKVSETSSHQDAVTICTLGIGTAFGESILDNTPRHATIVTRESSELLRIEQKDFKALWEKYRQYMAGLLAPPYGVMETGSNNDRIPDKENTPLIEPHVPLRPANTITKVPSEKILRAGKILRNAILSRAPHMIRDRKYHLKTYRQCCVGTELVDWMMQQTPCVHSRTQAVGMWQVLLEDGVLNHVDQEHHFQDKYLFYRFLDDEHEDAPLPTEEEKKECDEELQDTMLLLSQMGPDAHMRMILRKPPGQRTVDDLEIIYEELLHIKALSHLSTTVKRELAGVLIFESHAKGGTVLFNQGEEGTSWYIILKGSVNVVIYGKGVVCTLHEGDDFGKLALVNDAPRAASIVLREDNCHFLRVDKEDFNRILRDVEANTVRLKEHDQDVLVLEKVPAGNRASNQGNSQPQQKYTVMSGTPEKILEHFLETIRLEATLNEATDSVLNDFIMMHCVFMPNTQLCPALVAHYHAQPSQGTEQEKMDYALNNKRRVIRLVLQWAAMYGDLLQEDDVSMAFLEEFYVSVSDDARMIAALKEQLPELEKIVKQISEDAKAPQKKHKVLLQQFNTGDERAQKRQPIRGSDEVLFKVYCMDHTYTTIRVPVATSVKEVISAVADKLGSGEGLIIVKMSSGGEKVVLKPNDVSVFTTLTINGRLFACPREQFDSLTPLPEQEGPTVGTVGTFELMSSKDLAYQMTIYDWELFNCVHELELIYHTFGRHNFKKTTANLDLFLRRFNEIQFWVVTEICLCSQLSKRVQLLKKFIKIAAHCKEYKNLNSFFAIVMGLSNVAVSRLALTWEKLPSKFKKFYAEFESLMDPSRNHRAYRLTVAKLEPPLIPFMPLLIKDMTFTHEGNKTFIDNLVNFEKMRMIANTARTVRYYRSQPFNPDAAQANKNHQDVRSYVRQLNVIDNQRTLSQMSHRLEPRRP

[3] = target: Glutathione peroxidase 1 (Homo sapiens) (UniProt P07203); test: Primary qHTS Assay for Inhibitors of Recombinant Selenoprotein Glutathione Peroxidase 1 (GPX1) (AID 1845191); also: nearly all actives have a fitted effect of over 65% in size; also: potency is read from the fitted curve at half-maximal effect
Glutathione peroxidase 1 (Homo sapiens), sequence (P07203 whole entry, looked up): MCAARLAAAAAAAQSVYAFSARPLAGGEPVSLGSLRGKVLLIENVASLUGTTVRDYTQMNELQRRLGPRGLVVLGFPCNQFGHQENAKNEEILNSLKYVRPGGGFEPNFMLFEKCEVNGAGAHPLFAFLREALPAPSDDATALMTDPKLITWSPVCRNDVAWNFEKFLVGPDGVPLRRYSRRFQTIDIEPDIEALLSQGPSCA
Outline: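 GR-coupled readout: NADPH consumption tracked by fluorescence, ex 340/em 450 nm, at t=0 and after 15 min at RT. Final mix 10 nM GPX1, 1 mM GSH, 0.5 mM CHP, 0.5 mM NADPH, 100 nM GR, 0.01% BSA, following 30 min enzyme–compound preincubation.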

[4] = target: Phospholipid hydroperoxide glutathione peroxidase GPX4 (Homo sapiens) (UniProt P36969); test: Primary qHTS Assay for Inhibitors of Recombinant Selenoprotein Glutathione Peroxidase 4 (GPX4) (AID 1845192); also: nearly all actives have a fitted effect of over 65% in size; also: potency is read from the fitted curve at half-maximal effect
Phospholipid hydroperoxide glutathione peroxidase GPX4 (Homo sapiens), sequence (P36969 whole entry, looked up): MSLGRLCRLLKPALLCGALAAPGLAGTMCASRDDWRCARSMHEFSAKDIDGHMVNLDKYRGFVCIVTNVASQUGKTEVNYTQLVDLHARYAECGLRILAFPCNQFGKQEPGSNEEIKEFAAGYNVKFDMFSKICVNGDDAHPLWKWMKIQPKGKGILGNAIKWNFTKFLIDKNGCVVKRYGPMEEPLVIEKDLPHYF
Outline: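 Steps: GPX4 plus compound, 30 min RT; add GR/GSH/NADPH master mix; start with cumene hydroperoxide; read 340/450 nm fluorescence at 0 and 15 min. Finals were 200 nM GPX4, 1 mM GSH, 0.5 mM CHP, 0.5 mM NADPH, 100 nM GR.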

[5] = target: Luciferin 4-monooxygenase (Photinus pyralis) (UniProt P08659); test: Primary firefly luciferase (FLuc) qHTS assay for identification of artifact compounds. (AID 1845220); conditions: outcome: dose series up to 54.1 µM; also: series mostly up to about 54 µM; nearly all actives have a fitted effect of over 60% in size
Outline: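 D-luciferin and ATP (10 uM each, final) in Tris acetate buffer pH 7.6 were incubated with compounds for 15 min at room temperature. The reaction was started with 10 nM Photinus pyralis luciferase and luminescence read after 5 min. Percent inhibition was fitted to a 4-parameter Hill equation.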

[6] = test system: Nanoluciferase (engineered Oplophorus gracilirostris luciferase); test: Primary Nanoluciferase (NLuc) qHTS assay for identification of artifact compounds. (AID 1845222); also: series mostly up to about 54 µM
Outline: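 Diluted conditioned medium from NLuc-expressing S16 cells treated with compounds for 15 min at room temperature, then Nano-Glo substrate added; luminescence read after 5 min. Percent inhibition versus no-enzyme and DMSO controls fitted to 4-parameter Hill equation.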

[7] = Primary redox qHTS assay for identification of artifact compounds. (AID 1845223)
Outline: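 Redox-cycling detection via DTT (250 uM final) oxidation coupled to Amplex Red (25 uM)/HRP (250 mU/mL) in HBSS. 15 min preincubation plus 30 min after DTT, room temperature. Ex/Em 525/598 nm; 4-parameter Hill fit against DMSO and 10 uM DA3003.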

[8] = Viability counterscreen for antagonist of constitutive androstane receptor (CAR) against the NCATS DSHEA and TCM libraries (AID 1794837);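 also: compound exposure lasted 24 h before viability reading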
Outline: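 Viability was measured by CellTiter-Fluor fluorescence (405/540 nm, 1 hr) in HepG2-CYP2B6-hCAR cells. Cells were co-treated 24 hr with 48 uM CITCO (final), antagonist mode, and test substances.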

[9] = Viability counterscreen for agonist of constitutive androstane receptor (CAR) against the NCATS DSHEA and TCM libraries (AID 1794838);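 also: cells exposed to compound for 24 h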
Outline: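 Cell viability, from CellTiter-Fluor fluorescence (405/540 nm), was scored after a 24 h, 37C exposure of HepG2 cells carrying CYP2B6 reporter and hCAR to test substances in presence of 0.75 uM PK11195.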

[10] = target: Nuclear receptor subfamily 1 group I member 3 (Homo sapiens) (UniProt Q14994); test: Primary qHTS for agonist of constitutive androstane receptor (CAR) against the NCATS DSHEA and TCM libraries (AID 1794839);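 also: HepG2 cells expressing human CAR with a CYP2B6 reporter plus PK11195 antagonist; luciferase reporter luminescence read with ONE-Glo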
Nuclear receptor subfamily 1 group I member 3 (Homo sapiens), sequence (Q14994 whole entry, looked up): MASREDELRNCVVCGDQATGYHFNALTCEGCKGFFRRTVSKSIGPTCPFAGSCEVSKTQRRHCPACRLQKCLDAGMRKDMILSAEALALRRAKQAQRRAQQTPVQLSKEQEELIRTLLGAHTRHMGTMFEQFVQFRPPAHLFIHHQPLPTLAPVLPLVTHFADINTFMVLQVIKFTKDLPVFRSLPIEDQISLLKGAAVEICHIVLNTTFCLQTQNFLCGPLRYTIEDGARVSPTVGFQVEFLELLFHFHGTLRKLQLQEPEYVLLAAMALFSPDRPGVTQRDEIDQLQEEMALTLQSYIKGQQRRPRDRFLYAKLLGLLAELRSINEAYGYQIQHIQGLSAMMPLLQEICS
Outline: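 Agonist mode in presence of hCAR antagonist PK11195 (0.75 µM final): test substances, 24 h, 37 °C, on HepG2-CYP2B6-hCAR cells. Same-well readouts: fluorescence viability, then ONE-Glo luminescence; CITCO as reference agonist.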

[11] = HepG2 viability counterscreen (readout 2: ATP content) against the NCATS DSHEA and TCM libraries (AID 1794840);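 also: HepG2 cells exposed to substances for about 24 h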
Outline: (§1)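 Readout 1: cellular protease activity, GF-AFC substrate (25 uM final, 30 min, fluorescence 380/510 nm). Readout 2: ATP content by CellTiter-Glo luminescence after 30 min at RT. Both follow ~24 h exposure of HepG2 cells (1,000/well) to substances.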

[12] = HepG2 viability counterscreen (readout 1: protease activity) against the NCATS DSHEA and TCM libraries (AID 1794841);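 also: cells exposed to compounds for about 24 h before the protease read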
Outline: as §1

[13] = target: Cytochrome P450 3A4 (Homo sapiens) (UniProt P08684); test: qHTS for inhibitors of CYP3A4 against the NCATS DSHEA and TCM libraries (AID 1919971);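 also: inhibition lowers luminescence from luciferin made by CYP3A4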
Cytochrome P450 3A4 (Homo sapiens), sequence (P08684 whole entry, looked up): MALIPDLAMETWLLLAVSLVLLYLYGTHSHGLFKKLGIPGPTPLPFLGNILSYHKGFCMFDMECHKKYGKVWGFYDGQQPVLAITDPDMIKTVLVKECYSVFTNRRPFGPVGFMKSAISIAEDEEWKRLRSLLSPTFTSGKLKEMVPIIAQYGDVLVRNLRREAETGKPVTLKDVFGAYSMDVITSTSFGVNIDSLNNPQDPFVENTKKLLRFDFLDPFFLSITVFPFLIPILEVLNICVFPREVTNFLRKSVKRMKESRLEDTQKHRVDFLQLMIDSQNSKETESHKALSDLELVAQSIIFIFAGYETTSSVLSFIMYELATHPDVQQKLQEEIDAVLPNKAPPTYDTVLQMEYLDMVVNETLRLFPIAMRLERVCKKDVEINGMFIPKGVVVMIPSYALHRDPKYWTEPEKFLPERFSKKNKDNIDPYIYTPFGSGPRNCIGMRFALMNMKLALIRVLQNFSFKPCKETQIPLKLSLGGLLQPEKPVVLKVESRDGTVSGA
Outline: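 Substances were tested against enzyme with a pro-luciferin substrate; minus-enzyme wells served as background. After NADPH-initiated oxidation (30-45 min, RT), light was generated with P450-Glo reagent.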

[14] = target: Cytochrome P450 2D6 (Homo sapiens) (UniProt P10635); test: qHTS for inhibitors of CYP2D6 against the NCATS DSHEA and TCM libraries (AID 1919972)
Cytochrome P450 2D6 (Homo sapiens), sequence (P10635 whole entry, looked up): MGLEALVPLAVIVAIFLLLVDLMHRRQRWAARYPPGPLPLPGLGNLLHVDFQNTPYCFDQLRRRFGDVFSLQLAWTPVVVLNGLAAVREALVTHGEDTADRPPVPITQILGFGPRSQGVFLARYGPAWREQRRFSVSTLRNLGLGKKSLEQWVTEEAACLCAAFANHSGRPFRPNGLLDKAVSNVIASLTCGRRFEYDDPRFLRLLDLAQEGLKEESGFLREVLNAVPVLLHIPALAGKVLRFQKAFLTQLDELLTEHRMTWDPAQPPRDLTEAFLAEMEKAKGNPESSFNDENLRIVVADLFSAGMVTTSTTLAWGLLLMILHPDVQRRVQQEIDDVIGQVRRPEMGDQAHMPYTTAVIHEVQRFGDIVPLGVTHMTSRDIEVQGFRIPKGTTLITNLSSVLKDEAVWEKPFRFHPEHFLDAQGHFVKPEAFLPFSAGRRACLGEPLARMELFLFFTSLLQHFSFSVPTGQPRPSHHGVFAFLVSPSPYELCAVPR
Outline: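 qHTS, concentration–response format with most substances from 19.5 nM. CYP2D6 + pro-luciferin substrate, 15 min with compound, then 1x NADPH regen, 30–45 min RT dark. Glo detection 30 min, luminescence. Quinidine control.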

Nc1ncnc2c1ncn2[C@H]1CC[C@@H](CO)O1
outcome [1]: inactive

CC1CC(OC(=O)C(O)c2ccccc2)CC(C)(C)C1 (stereo not drawn)
outcome [2]: inactive | Potency [3]: inactive | Potency [4]: inactive | outcome [5]: inactive | outcome [6]: inactive | outcome [7]: inactive

O=C1c2c(O)cccc2[C@H]([C@@H]2O[C@H](CO)[C@@H](O)[C@H](O)[C@H]2O)c2cc(CO)cc(O)c21
outcome [1]: inactive

Cc1ncc(C[n+]2csc(CCO)c2C)c(N)n1
outcome [8]: inactive | outcome [9]: inactive | Potency [10]: inactive | outcome [11]: inactive | outcome [12]: inactive | Potency [3]: inactive | Potency [4]: inactive | outcome [13]: inactive | outcome [14]: inactive

CCCCC[C@H](O)/C=C/[C@@H]1[C@H]2C/C(=C/CCCC(=O)O)O[C@H]2C[C@H]1O
Potency [3]: inactive | Potency [4]: inactive

C[Se]CC[C@H](N)C(=O)O
Potency [3]: inactive | Potency [4]: inactive

CCC(C(=O)NC(N)=O)c1ccccc1 (stereo not drawn)
Potency [3]: inactive | Potency [4]: inactive

CCCCC[C@H](O)/C=C/[C@H]1[C@H](O)CC(=O)[C@@H]1CCCCCCC(=O)O
Potency [3]: inactive | Potency [4]: inactive

NC(=O)[C@H]1O[C@@H](O)[C@H](O)[C@@H](O)[C@@H]1O
Potency [3]: inactive | Potency [4]: inactive

O=C(O)CCC(=O)c1ccc(-c2ccccc2)cc1
Potency [3]: inactive | Potency [4]: inactive

COc1ccc(/C=C/C(=O)OCCC(C)C)cc1
Potency [3]: inactive | Potency [4]: inactive

C[C@@](Cc1ccc(O)c(O)c1)(NN)C(=O)O
Potency [3]: inactive | Potency [4]: inactive

OCc1ccccc1
Potency [3]: inactive | Potency [4]: inactive

NC(N)=NCC1COC2(CCCCC2)O1 (stereo not drawn)
Potency [3]: inactive | Potency [4]: inactive

O=[N+]([O-])O[C@@H]1CO[C@H]2[C@@H]1OC[C@@H]2O
Potency [3]: inactive | Potency [4]: inactive

O=P(O)(O)CP(=O)(O)O
Potency [3]: inactive | Potency [4]: inactive

C/C=C/C=C/C(=O)O
Potency [3]: inactive | Potency [4]: inactive

OCCCNc1ccccc1
Potency [3]: inactive | Potency [4]: inactive

CN(C)CCC(O)(c1ccccc1)c1ccccc1Cl (stereo not drawn)
Potency [3]: inactive | Potency [4]: inactive

COc1ccc2c(c1)OC(C)(C)C(c1ccccc1)C2c1ccc(OCCN2CCCC2)cc1 (stereo not drawn)
Potency [3]: inactive | Potency [4]: inactive

CCCCCCCCCCCCCCCCCC(=O)OCC(C)O (stereo not drawn)
Potency [3]: inactive | Potency [4]: inactive

C=CC1=C(C(=O)O)N2C(=O)[C@@H](NC(=O)/C(=N\O)c3csc(N)n3)[C@H]2SC1 (stereo in doubt)
Potency [3]: 11.4 µM (active) | Potency [4]: inactive

CN(C)CCOc1ccc(/C(=C(/CCCl)c2ccccc2)c2ccccc2)cc1
Potency [3]: inactive | Potency [4]: inactive

FCOC(C(F)(F)F)C(F)(F)F
Potency [3]: inactive | Potency [4]: inactive

O=C(OCc1ccccc1)c1cccnc1
Potency [3]: inactive | Potency [4]: inactive

CC(=O)NCCCS(=O)(=O)O
Potency [3]: inactive | Potency [4]: inactive

CC(CCc1ccc(O)cc1)NCC(O)c1ccc(O)cc1 (stereo not drawn)
Potency [3]: inactive | Potency [4]: inactive

CC(CN(C)C)CN1c2ccccc2Sc2ccc(C(F)(F)F)cc21 (stereo not drawn)
Potency [3]: inactive | Potency [4]: inactive

CNC(=O)OCc1cccc(COC(=O)NC)n1
Potency [3]: inactive | Potency [4]: inactive

N#Cc1ccc2c(c1)N(CCCN1CCC(O)CC1)c1ccccc1S2
Potency [3]: inactive | Potency [4]: inactive

CN(C)c1ccc(C(=C2C=CC(=[N+](C)C)C=C2)c2c(O)c(S(=O)(=O)[O-])cc3cc(S(=O)(=O)O)ccc23)cc1
Potency [3]: inactive | Potency [4]: inactive

NC(=O)[C@@H]1C[C@]2(NC(=O)NC2=O)c2cc(F)ccc2O1
Potency [3]: inactive | Potency [4]: inactive

C=C1CC[C@H](O)CC1=C/C=C1\CCC[C@]2(C)[C@@H]([C@H](C)CCCC(C)(C)O)CC[C@@H]12
Potency [3]: inactive | Potency [4]: 14.1 µM (active)

CCC(Oc1ccccc1)C(=O)N[C@@H]1C(=O)N2[C@@H]1SC(C)(C)[C@@H]2C(=O)O (stereo partly drawn)
Potency [3]: inactive | Potency [4]: 31.6 µM (active)

CC1CCCCN1CCCOC(=O)c1ccccc1 (stereo not drawn)
Potency [3]: inactive | Potency [4]: inactive

CNC(=O)c1c(I)c(C(=O)NCC(=O)Nc2c(I)c(C(=O)O)c(I)c(C(=O)NCCO)c2I)c(I)c(N(C)C(C)=O)c1I
Potency [3]: inactive | Potency [4]: inactive

CC(C)CCCC(C)NC(C)C (stereo not drawn)
Potency [3]: inactive | Potency [4]: inactive

CCCC(=O)Nc1c(I)cc(I)c(CC(CC)C(=O)O)c1I (stereo not drawn)
Potency [3]: inactive | Potency [4]: inactive

CNC(=O)C[C@@H](N)C(=O)N[C@@H](C(=O)N[C@@H]1C(=O)N2[C@@H]1SC(C)(C)[C@@H]2C(=O)O)c1ccc(O)cc1
Potency [3]: inactive | Potency [4]: inactive

C[C@@H]1C[C@H]2[C@@H]3C[C@H](F)C4=CC(=O)C=C[C@]4(C)[C@@]3(Cl)[C@@H](O)C[C@]2(C)[C@H]1C(=O)COC(=O)C(C)(C)C
Potency [3]: inactive | Potency [4]: inactive

O=C(CCCN1CCC(C(=O)c2ccc(F)cc2)CC1)c1ccc(F)cc1
Potency [3]: inactive | Potency [4]: inactive

COc1ccc([C@@H]2CC(=O)c3c(O)cc(O[C@@H]4O[C@H](CO[C@@H]5O[C@@H](C)[C@H](O)[C@@H](O)[C@H]5O)[C@@H](O)[C@H](O)[C@H]4O)cc3O2)cc1O
Potency [3]: inactive | Potency [4]: inactive
